This passage reports activation and Potency results from PubChem BioAssay (NCATS).

Results filed as inconclusive are left out. A number with no mark means an inactive call. Calls of active or inactive are those of the source. Calls come from the whole dose curve; as a rule, active = well fitted activation curve with a large enough effect in the signal ratio, with a control signal flat (not every such curve was filed as active); inconclusive = small, poorly fitted or top-dose-only effect, or effect the other way, or a change in a side signal; inactive = flat fitted curve, though single readings scatter; the % refers to the signal ratio.
Potency is the fitted concentration of half-maximal effect.

The assay can be described thus: qHTS Assay for Identification of Small Molecule Agonists for Hypoxia Response Element Signaling Pathway (AID 914). For activation: % of control where 0% means no effect. Conditions: ME-180 (cervical carcinoma) HRE-bla reporter, beta-lactamase ratio, CoCl2, 17 h; activation: stronger effect = higher value. The text has this:
NIH Molecular Libraries Screening Centers Network [MLSCN]
NIH Chemical Genomics Center [NCGC]
Hypoxia-inducible factor-1 (HIF-1) is the major hypoxia-regulated transcription factor that controls cellular responses to low oxygen concentration. HIF-1 is composed of two subunits: hypoxia responsive HIF-1 alpha and constitutively expressed HIF-1 beta, which is also known as aryl hydrocarbon receptor nuclear translocator. During hypoxic conditions, HIF-1 alpha heterodimerizes with HIF-1 beta and translocates into the nucleus where the HIF-1 complex binds to the hypoxia-response element (HRE) and activates expression of target genes such as VEGF (vascular endothelial growth factor). HIF-1 alpha protein levels are elevated in many solid tumors, including those of the cervix and brain. Within tumors, cells that are the greatest distance from blood vessels and therefore the most hypoxic express the highest levels of HIF-1 alpha. Therapeutic blockade of the HIF-1 signaling pathway in cancer cells therefore provides an attractive strategy for development of anticancer drugs.
Using a beta-lactamase reporter-gene under control of the hypoxia response element, a cell-based assay [CellSensor(TM) HRE-bla ME-180 developed by Invitrogen Corp.] was used to measure hypoxia-induced signaling. Library compounds were measured for their ability to positively modulate the action of EC50 CoCl2 on reporter gene activity. Compounds were screened in a titration series in 1536-well format. Positive modulators were identified based on the AC50 values derived from the screening data.
NCGC Assay Protocol Summary:
2500 cells/5uL in Opti-MEM medium containing 0.5% dialyzed FBS, 0.1 mM NEAA, 1 mM sodium pyruvate and 10 mM HEPES was dispensed into 1536-well plates and cells were cultured at 37 degrees Celsius overnight. Next day 23 nL of compounds or DMSO were delivered to each well using a pin tool, and 1uL of EC50 level of CoCl2, or EC100 level of CoCl2, or assay medium was added. And then the plates were incubated at 37 degrees Celsius for 17 hours. 1 uL of CCF4-dye mixture was added to each well. After incubated at room temperature for 2.5 hours the plates were measured on an EnVision plate reader at Excitation 405nm, Emission1=460nm and Emission 2=530nm. The %Activity was determined from the ratio of 460nm/530nm.
Regarding `O=C(O)CCN(CCC(=O)O)c1nnc(SCc2ccccc2)s1`, the activation was 24.5%.
On to `CCCOC(=O)CSC1=C(C#N)C(c2ccc3c(c2)OCO3)CC(=O)N1` (stereo not given), for which the activation was -15.4%.
On to `CCOc1ccc(CSC(CC(=O)O)C(=O)O)cc1` (stereo not given), for which the activation was 14.8%.
For `C=CCn1c(N)c(C(=O)OC(C)(C)C)c2nc3ccccc3nc21`, the Potency was 10 µM (active).
As for `Cc1cc(Cl)ccc1OCC(=O)OC(C)C(=O)N(C)C` (stereo not given), the activation is -0.0413%.
Turning to `O=c1/c(=C\c2cccn2-c2ccccc2)sc2nc3ccccc3n12`, the Potency was 12.6 µM (active).
Consider `COc1ccc(C2C(C(C)=O)=C(O)C(=O)N2c2nccs2)cc1OC` (stereo not given), for which the activation was -13.7%.
On to `CC(=O)N1CC=C2C(C#N)=C(N)C(C#N)(C#N)[C@H](c3ccoc3)[C@H]2C1`, for which the activation was -26.3%.
For `N=c1c(C(=O)NCc2ccccc2)cc2c(=O)n3ccccc3nc2n1Cc1ccco1`, the Potency is 6.31 µM (active).
As to `COCCCNC(=O)c1c(N)n(/N=C/c2cccnc2)c2nc3ccccc3nc12`, the Potency was 10 µM (active).
Regarding `CCOc1ccc(NC(=O)CSC2=C(C#N)C(c3ccc4c(c3)OCO4)CC(=O)N2)cc1` (stereo not given), the activation was -0.0576%.
Still for that read-out and setting: under `Cc1nn(CCO)c2c1C(=O)CCC2` stands 12.2%; under `Cc1nnc(SCCC#N)n(CCC#N)c1=O`, 15.5%; under `O=C1c2ccccc2C(=O)N1CC1c2ccccc2CCN1C(=O)N1CCOCC1` (stereo not given), 4.7%.
Regarding `C[N+](C)(C)CCN(Cc1cccs1)c1ccccn1`, the activation is 3.56%.
For `COc1cc(NC(=O)NC(C)(C(F)(F)F)C(F)(F)F)cc(OC)c1OC`, the activation is -29.2%.
For `Cc1c(/C(O)=C2\C(=O)C(=O)N(CCCN(C)C)C2c2ccccc2)cnn1-c1ccccc1` (stereo not given), the activation is 3.31%.
Regarding `Cc1cc(/C=N\O)c(C)n1-c1ccncc1`, the activation was 1.93%.
As for `CC(=O)N1CCN(c2nc(CC(C)C)c3c(c2C#N)CCC3)CC1`, the activation is 24.5%.
Regarding `COc1ccc(C2CC(=O)c3sc(N)nc3C2)cc1` (stereo not given), the activation was -11%.
Take `COc1nc(N(C)S(=O)(=O)c2ccc(C)cc2)nc(C)c1Cl`: the activation is -6.79%.
For the compound `Cc1cc(OCC(=O)Nn2cnnc2)ccc1Br`, the activation is 8.36%.
As for `Cc1c(C)c2cc(Cl)c(O)c(CN3CCN(C)CC3)c2oc1=O`, the Potency is 7.94 µM (active).
With `O=C(CNC1C(=O)Nc2ccccc21)Sc1ccccc1` (stereo not given), the activation was 4%.
Same read-out and setting: next, `CC12CN3CC(C)(CN(C1)C3c1ccc(Br)cc1O)C2` (stereo not given): -25.5%; `CCOc1ccc(NC(=O)c2nn(C)cc2Br)cc1`: 5.55%; `Cc1nn(-c2ccccc2)c2c1C(c1ccc(F)cc1F)C(C#N)=C(N)O2` (stereo not given): -12.7%.
Take `O=c1[nH]c(=O)n([C@H]2C[C@H](O)[C@H](CO)O2)cc1/C=C\Br`: the activation was 0.219%.
Same read-out and setting: next, `CCCOc1ccc(Cn2c(O)cc(=O)[nH]c2=O)cc1`: 16.1%.
As to `COc1ccc(-n2c(SCC(N)=O)nc3sc4c(c3c2=O)CCN(C)C4)cc1`, the activation is -0.0215%.
Still for that read-out and setting: under `Cc1cc(-c2cc(C)c(O)c(C(C)(C)C)c2)cc(C(C)(C)C)c1O` stands -9.94%.
With `COCCNC(=O)c1c(N)n(CCC2=CCCCC2)c2nc3ccccc3nc12`, the Potency was 10 µM (active).
Regarding `CCCSc1nc(C)c(CC(=O)O)c(=O)[nH]1`, the activation was 11%.
Take `COC(=O)C1=C(N)Oc2cc(C)oc(=O)c2C1c1ccncc1` (stereo not given): the activation was 12.2%.
With `CCOC(=O)C(c1ccccc1)N1CCN(c2ccc(OC)cc2)CC1` (stereo not given), the activation is -13.4%.
Consider `COC(=O)c1ccc(C(=O)OC)c(NC(=O)c2cc3ccccc3o2)c1`, for which the activation is -0.252%.
As to `COc1ccc2c(C)nc(Nc3nc(C)cc(C)n3)nc2c1`, the activation was -6.59%.
Turning to `CC(C)(C)NCc1cc2ccccc2[nH]c1=O`, the activation is -14.6%.
As for `CCN(CC)CCN1C(=O)C(O)=C(C(=O)c2cc3ccccc3o2)C1c1cccnc1` (stereo not given), the activation was 11.5%.
As for `COC(=O)C(NC(C)=O)(Nc1ccc(Br)cn1)C(F)(F)F` (stereo not given), the activation was 3.3%.
